According to PubChem BioAssay (NCI):
About 83,000 compounds went through this panel and 20% of them were active in at least one assay; those are over-represented in the sample as a whole.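 Results are percent growth after 48 hours of single-concentration exposure. 100 means growth as in untreated cells, lower positive values show inhibition; negative values down to -100 show cell death.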 A number with no mark means an inactive call. Active and inactive are the calls of the source. The calls were made as follows: active = growth percent below 10; inactive = the rest.

How the values were obtained:
Test in all cases: NCI-60 one-dose screen, 48 h (100 = growth as untreated, 0 = no growth, -100 = all killed)
Settings in all cases: 10 µM
[1] = tested on: HCT-15 colon
[2] = tested on: HT29 colon
[3] = tested on: SNB-75 CNS
[4] = tested on: SNB-19 CNS
[5] = tested on: U251 CNS
[6] = tested on: PC-3 prostate
[7] = tested on: SK-MEL-5 melanoma
[8] = tested on: UACC-62 melanoma
[9] = tested on: LOX IMVI melanoma
[10] = tested on: SK-MEL-28 melanoma

| SMILES | growth [1] | growth [2] | growth [3] | growth [4] [%] | growth [5] | growth [6] | growth [7] | growth [8] | growth [9] | growth [10] |
| --- | --- | --- | --- | --- | --- | --- | --- | --- | --- | --- |
| COc1cc(C2CC(=O)Nc3c2c(C)nn3-c2nc3ccccc3[nH]2)cc(OC)c1O (stereo not given) | 40.3% | 57.9% | 6.05% (active) | 44.1 | 53.3% | 68.1% | 60.8% | 67.2% | 55.1% | 13.2% |
| COc1nc2c(c(=O)[nH]1)C(c1ccc(Oc3ccnc4cc(Cl)ccc34)c(OC)c1)C=C(c1cc(OC)c(OC)c(OC)c1)N2 (stereo not given) | 98.8% | 89.8% | 91.9% | 89.1 | 97.4% | 87.2% | 95.1% | 95.9% | 95.5% | 116% |
| CCOC(=O)c1ccc(N(C=O)CCC(=O)CCl)cc1 | 17.8% | 1.42% (active) | 26.5% | 59.4 | 4.55% (active) | 26% | 2.68% (active) | 13% | 3.93% (active) | 34% |
| Cc1cccc2c(Nc3ccc(NS(C)(=O)=O)cc3)c3ccc([N+](=O)[O-])cc3nc12 | 6.83% (active) | -10.3% (active) | 19.7% | 25.7 | 3.4% (active) | 18% | -19.4% (active) | 1.92% (active) | -43.5% (active) | -5.65% (active) |
| CCN(CC)CC(O)Cc1ccc(OC)cc1 (stereo not given) | 108% | 103% | 102% | 109 | 108% | 96.5% | 100% | 111% | 102% | 116% |
| CCCCCCCCCCCC(c1ccccc1)N(C)C (stereo not given) | 95.6% | 86.3% | 89.5% | 95.1 | 95.6% | 78.1% | 97% | 94.9% | 92.7% | 99% |
| CCOc1ccc(-n2cc(-c3ccc(N(C)C)cc3)[n+]3c2CCCCC3)cc1 | 75.8% | 9.2% (active) | 18.4% | 20.3 | 8.21% (active) | 4.48% (active) | -92.4% (active) | 20.4% | 12.7% | 51.2% |
| CCn1nc(-c2ccc(C(=O)OC)cc2)nc2c(=O)n(C)c(=O)nc1-2 | 64.1% | 70.7% | -44% (active) | 56.8 | 41.5% | 57.3% | 87% | 50.5% | 55.5% | 77.7% |
| COc1cc([C@@H]2c3cc4c(cc3[C@H](SC(=N)N)[C@H]3COC(=O)[C@H]23)OCO4)cc(OC)c1OC | 11.8% | 8.38% (active) | 30.1% | 37.4 | 23.2% | 19.5% | -29.6% (active) | 62.2% | 16.5% | 63.7% |
| CCOc1nc(-c2ccccc2)cc2c(O)c(C(=O)NCCCO)[nH]c(=O)c12 | 102% | 104% | 88.6% | 96.9 | 100% | 46.3% | 88.8% | 99.8% | 108% | 102% |
| COc1ccc2nc(-c3ccccc3)cc(C(C)=O)c2c1 | 94.9% | 93.6% | 79.7% | 101 | 99.1% | 84.4% | 98.5% | 91.1% | 92.2% | 108% |
| CC(C)=C1CCC(C)C/C1=N\N=C(N)N (stereo not given) | 99.7% | 102% | 97.7% | 97.5 | 96.5% | 87.9% | 98.6% | 103% | 93.9% | 109% |
| COc1cccc(C(=O)NNc2nc(N3CCOCC3)nc(N3CCN(C(c4ccccc4)c4ccccc4)CC3)n2)c1 | 89.2% | 95% | 71.5% | 86.3 | 85.2% | 55.1% | 53.3% | 65.8% | 83.1% | 93.4% |
